These results are taken from PubChem BioAssay (NCATS).

Values without a mark were called inactive. Inconclusive results are not listed. Calls of active or inactive are those of the source. Unless noted, the call rests on the fitted dose curve; in most records, active means well fitted curve in the direction sought with a large enough effect; inconclusive means small, poorly fitted or top-dose-only effect, or another doubt; inactive means no such curve, though single readings can be large; an effect the other way counts as inactive or inconclusive.

For assay [1], the target named is Glucocorticoid receptor (Homo sapiens) (UniProt P04150). Kind of assay: GR-GFP Redistribution (AID 450;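 active means compounds whose dose series gives a full or clear partial fitted curve of increased nuclear translocation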; further: potency means the concentration at half of the fitted maximal effect). The following applies: U2OS GR-GFP nuclear translocation, laser cytometry, 2 h.
Sequence of Glucocorticoid receptor (Homo sapiens) (P04150 whole entry, looked up, the tested form may be a part): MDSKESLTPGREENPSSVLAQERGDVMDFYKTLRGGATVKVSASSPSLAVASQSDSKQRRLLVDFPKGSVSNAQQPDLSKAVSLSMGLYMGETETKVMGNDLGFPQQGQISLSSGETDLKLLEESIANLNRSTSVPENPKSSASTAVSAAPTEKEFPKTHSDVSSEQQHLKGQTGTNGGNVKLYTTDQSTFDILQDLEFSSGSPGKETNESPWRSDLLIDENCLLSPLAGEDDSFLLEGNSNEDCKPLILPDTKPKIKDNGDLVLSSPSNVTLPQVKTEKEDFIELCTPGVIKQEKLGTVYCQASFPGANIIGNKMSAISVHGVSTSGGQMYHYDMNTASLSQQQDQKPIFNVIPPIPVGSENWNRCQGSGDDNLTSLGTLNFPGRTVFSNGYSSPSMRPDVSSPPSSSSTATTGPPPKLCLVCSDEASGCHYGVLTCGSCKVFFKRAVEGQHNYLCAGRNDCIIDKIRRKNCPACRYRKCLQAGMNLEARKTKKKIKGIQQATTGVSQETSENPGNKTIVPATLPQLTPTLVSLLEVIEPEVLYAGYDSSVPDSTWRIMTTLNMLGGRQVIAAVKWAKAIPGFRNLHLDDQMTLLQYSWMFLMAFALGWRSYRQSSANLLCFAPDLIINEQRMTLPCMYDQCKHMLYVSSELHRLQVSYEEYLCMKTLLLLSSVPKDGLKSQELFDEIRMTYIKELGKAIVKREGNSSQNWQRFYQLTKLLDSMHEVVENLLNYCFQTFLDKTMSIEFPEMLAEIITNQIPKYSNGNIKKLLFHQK
For assay [2], the target named is 3',5'-cyclic-AMP phosphodiesterase 4B (Homo sapiens) (UniProt Q07343). In words: qHTS Assay for Inhibitors of PDE-IV (AID 607; active means well fitted activation curve with a large enough effect in the main read-out, with a control signal flat, not every such curve was filed as active). As to conditions: HEK293 ACTOne CNG channel cells, membrane potential fluorescence; series mostly up to 22.9 µM. In a few lines:
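HEK293 ACTOne cells with CNG channel (1000/well), endogenous PDE4; membrane potential dye, compounds up to 22.9 uM final. Fluorescence Ex 535/Em 590; RO 20-1724 (100 uM final) as reference.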
A general note: Quantitative high-throughput screening tests each substance at several concentrations.

Assay [3] concerns the target DNA dC->dU-editing enzyme APOBEC-3G (Homo sapiens) (UniProt Q9HC16). Kind of assay: qHTS for inhibitors of Vif-A3G interactions: Validation (AID 588379). As to conditions: Vif-A3G protein interaction assay; series mostly up to 46.1 µM. In a few lines: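 Yellow fluorescence (Ex 488, Em 500-530) of Vif-coexpressing HeLa A3G-eYFP cells, scanned by Acumen cytometer, reports blocked A3G degradation. Cells plated at 700/well overnight at 37 deg C before compound addition, then a further overnight compound incubation at 37 deg C.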

Assay [4] deals with Zika virus NS2B-NS3 protease. In words: Primary screen GU AMC qHTS for Zika virus inhibitors (AID 1347154). Further: nearly all actives have a fitted effect of over 70% in size. Further: potency means the concentration at half of the fitted maximal effect. As to conditions: Zika NS2B-NS3 unlinked protease, AMC fluorogenic substrate; series mostly up to 54.1 µM. The procedure, abridged: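 Unlinked Zika NS2B hydrophilic domain/NS3 protease domain noncovalent complex (25 nM final) in 10 mM Tris-HCl pH 8.0, 0.01% Tween 20, with AMC peptide substrate. Fluorescence (ex 340, em 450 nm) change over 15 min, room temperature; percent inhibition fitted to 4-parameter Hill equation.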

Assay [5] has as its target Glucocorticoid receptor (Homo sapiens) (UniProt P04150). In words: GR-EFC Redistribution (AID 451; calls by dose curve; further: potency means the concentration at half of the fitted maximal effect). As to conditions: CHO-K1 GR-EFC translocation, beta-gal luminescence, 2 h. In a few lines:
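CHO-K1 cells stably expressing nuclear-localized β-gal enzyme acceptor and GR fused C-terminally to the enzyme donor fragment; ligand-driven nuclear translocation restores β-gal by complementation. Compounds titrated up to 46 uM final, 2 h at 37 °C; luminescence read.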

For assay [6], the target named is Cytochrome P450 3A4 (Homo sapiens) (UniProt P08684). In words: qHTS Assay for Inhibitors and Substrates of Cytochrome P450 3A4 (AID 884). Further: nearly all actives have a fitted effect of over 50% in size. Further: potency means the concentration at half of the fitted maximal effect. As to conditions: recombinant CYP3A4, Luciferin-PPXE luminescence; series mostly up to 57.1 µM. In a few lines: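 Luminescent readout of luciferin produced by CYP3A4 (20 nM) dealkylation of Luciferin-PPXE, 25 uM (its KM). NADPH-driven reaction ran 60 min at RT after 10 min compound preincubation; data scaled to 57 uM ketoconazole as 100% inhibition.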
Sequence of Cytochrome P450 3A4 (Homo sapiens) (P08684 whole entry, looked up): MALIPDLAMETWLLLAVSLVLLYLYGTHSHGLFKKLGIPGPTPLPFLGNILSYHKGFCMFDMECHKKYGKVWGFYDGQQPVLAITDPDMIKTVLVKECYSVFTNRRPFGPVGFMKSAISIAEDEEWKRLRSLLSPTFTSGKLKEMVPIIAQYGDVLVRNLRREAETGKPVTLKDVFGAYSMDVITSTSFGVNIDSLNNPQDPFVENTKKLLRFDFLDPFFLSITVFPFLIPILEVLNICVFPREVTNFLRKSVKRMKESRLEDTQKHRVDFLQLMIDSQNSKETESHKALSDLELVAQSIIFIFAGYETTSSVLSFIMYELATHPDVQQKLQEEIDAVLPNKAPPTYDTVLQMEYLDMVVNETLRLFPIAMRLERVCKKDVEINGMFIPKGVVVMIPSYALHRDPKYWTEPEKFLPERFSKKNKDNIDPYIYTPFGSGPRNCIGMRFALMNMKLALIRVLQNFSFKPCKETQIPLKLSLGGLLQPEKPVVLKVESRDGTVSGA

Sequence of 3',5'-cyclic-AMP phosphodiesterase 4B (Homo sapiens) (Q07343 whole entry, looked up): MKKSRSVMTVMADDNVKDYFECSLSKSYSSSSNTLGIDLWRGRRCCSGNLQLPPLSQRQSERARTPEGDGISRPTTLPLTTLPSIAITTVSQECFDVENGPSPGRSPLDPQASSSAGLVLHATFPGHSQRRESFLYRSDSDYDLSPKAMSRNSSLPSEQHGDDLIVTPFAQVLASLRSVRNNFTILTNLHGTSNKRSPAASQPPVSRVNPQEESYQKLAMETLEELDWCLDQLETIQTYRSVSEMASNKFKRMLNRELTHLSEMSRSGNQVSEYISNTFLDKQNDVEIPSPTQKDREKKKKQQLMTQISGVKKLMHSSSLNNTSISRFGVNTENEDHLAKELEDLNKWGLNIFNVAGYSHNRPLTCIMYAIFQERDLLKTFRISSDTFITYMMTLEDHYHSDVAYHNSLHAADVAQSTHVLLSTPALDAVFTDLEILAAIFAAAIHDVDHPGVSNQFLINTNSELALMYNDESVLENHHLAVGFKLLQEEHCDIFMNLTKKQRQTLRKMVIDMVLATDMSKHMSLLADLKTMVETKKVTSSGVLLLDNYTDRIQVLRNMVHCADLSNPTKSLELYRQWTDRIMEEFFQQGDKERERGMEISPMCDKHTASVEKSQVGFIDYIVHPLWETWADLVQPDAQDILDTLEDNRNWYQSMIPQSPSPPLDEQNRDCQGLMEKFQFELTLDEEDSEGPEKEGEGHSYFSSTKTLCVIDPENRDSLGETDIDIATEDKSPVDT
Sequence of DNA dC->dU-editing enzyme APOBEC-3G (Homo sapiens) (Q9HC16 whole entry, looked up): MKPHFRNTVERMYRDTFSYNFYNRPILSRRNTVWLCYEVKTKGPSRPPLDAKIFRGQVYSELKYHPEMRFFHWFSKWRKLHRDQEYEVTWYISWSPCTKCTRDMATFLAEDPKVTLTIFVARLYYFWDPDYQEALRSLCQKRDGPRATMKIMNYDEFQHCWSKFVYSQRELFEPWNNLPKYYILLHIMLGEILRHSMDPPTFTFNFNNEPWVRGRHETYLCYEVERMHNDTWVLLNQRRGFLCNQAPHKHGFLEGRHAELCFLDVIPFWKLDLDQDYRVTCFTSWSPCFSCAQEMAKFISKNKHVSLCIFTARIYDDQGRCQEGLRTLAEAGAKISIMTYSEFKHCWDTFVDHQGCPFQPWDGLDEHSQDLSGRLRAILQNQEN

With `COc1ccccc1N1CCN(C[C@@H]2CN3C(=O)N(C)c4ccccc4C3=N2)CC1`, the Potency in assay [1] was above 46 µM. In addition, the Potency entry in assay [2], in assay [3] and in assay [4] was “inactive” each time.

For the compound `CC(C)N=C(N)N=C(N)Nc1ccc(Cl)cc1`, the Potency result in assay [4] was “inactive”.

On to `CCCCCCCCCCCC(=O)O[C@H](CC(=O)O)C[N+](C)(C)C`, for which the Potency in assay [1] and in assay [5] was above 46 µM throughout. The Potency entry in assay [2], in assay [3] and in assay [4] was “inactive” throughout.

On to `O=S(c1ccccc1)c1ccc2nnnn2n1` (stereo not given), for which, in assay [6], the result was inactive. Also, the Potency entry in assay [3] and in assay [4] was “inactive” throughout.

For `CCCCN1CCC[C@@H]1CNC(=O)c1cc(C#N)c2ccccc2c1OC`, the Potency in assay [1] and in assay [5] was above 46 µM in each case. Further, the Potency result in assay [2], in assay [3] and in assay [4] was “inactive” in each case.

Take `COc1ccccc1CC(=N)N1C[C@@H]2C(=O)CCC(c3ccccc3)(c3ccccc3)[C@@H]2C1`: the Potency in assay [1] is above 46 µM; in assay [5], above 46 µM; in assay [6], 3.16 µM (active). Moreover, the Potency result in assay [3] and in assay [4] was “inactive” throughout.

As for `NCCCCCCNS(=O)(=O)c1cccc2ccccc12`, the Potency in assay [1] was above 46 µM; in assay [5], above 46 µM; in assay [6], 6.31 µM (active). Besides, the Potency result in assay [2], in assay [3] and in assay [4] was “inactive” throughout.

For `CC(C)Oc1ccc2c(=O)c3cc(C(=O)O)ccc3oc2c1`, the Potency in assay [1] and in assay [5] was above 46 µM in each case. Also, the Potency entry in assay [2], in assay [3] and in assay [4] was “inactive” in each case.

As to `Clc1cccc(C=NC=Nc2cccc(Cl)c2)c1`, the Potency in assay [1] is above 46 µM. Also, the Potency result in assay [3] and in assay [4] was “inactive” in each case.

Consider `CC(C)(C)c1cc(O)c(C(C)(C)C)cc1O`, for which the Potency in assay [1] and in assay [5] was above 46 µM each time. Moreover, the Potency entry in assay [4] is “inactive”.

With `N=C(C[C@@H](O)COc1ccccc1-c1ccccc1)N1CCCCC1`, the Potency in assay [1] and in assay [5] was above 46 µM throughout. The Potency entry in assay [3] and in assay [4] was “inactive” each time.

Take `N#C[C@H](Cc1ccc(O)cc1)c1ccc(O)cc1`: the Potency entry in assay [2], in assay [3] and in assay [4] was “inactive” each time.

As to `CCCCCCCCCCCCCCCCCCc1ccc(C(=O)/C=C\C(=O)O)cc1`, the Potency in assay [1] and in assay [5] was above 46 µM each time. For the same compound, the Potency result in assay [3] and in assay [4] was “inactive” throughout.

In the case of `CCCCCCCCCCCCC/C=C\[C@@H](O)[C@@H](N)CO`, the Potency in assay [5] is above 46 µM. Moreover, the Potency result in assay [2], in assay [6], in assay [3] and in assay [4] was “inactive” each time.

Take `O=C(/C=C\c1ccc(O)c(O)c1)O[C@@H](Cc1ccc(O)c(O)c1)C(=O)O`: the figures for the Potency in assay [1], in assay [5] and in assay [4] were above 46 µM, above 46 µM and 4.74 µM (active), respectively. Besides, the Potency entry in assay [3] was “inactive”.

In the case of `O=C1c2ccccc2C(Cc2ccnc(F)c2)(Cc2ccnc(F)c2)c2ccccc21`, the Potency in assay [6] was 15.8 µM (active). Further, the Potency result in assay [4] was “inactive”.

In the case of `CCS(=O)(=O)N1CCC[C@H]2CN3CCc4cc(OC)ccc4[C@@H]3C[C@@H]21`, the values for the Potency in assay [1], in assay [5] and in assay [6] were above 46 µM, above 46 µM and 5.01 µM (active), respectively. In addition, the Potency entry in assay [3] and in assay [4] was “inactive” each time.

Turning to `COc1ccc([N+](=O)[O-])c2c1CCN2C(=O)CC[C@H](N)C(=O)O`, the Potency in assay [1] was 4.81 µM (active); in assay [5] it was above 46 µM. Besides, the Potency entry in assay [2], in assay [3] and in assay [4] was “inactive” in each case.

With `C[C@@H]1CNCCN1S(=O)(=O)c1cccc2cnccc12`, the Potency in assay [1] and in assay [5] was above 46 µM throughout. For the same compound, the Potency result in assay [2], in assay [3] and in assay [4] was “inactive” in each case.

As to `O=C1CC2(CCCC2)CC(=O)N1CCCCNC[C@H]1COc2ccccc2O1`, the values for the Potency in assay [1], in assay [5] and in assay [6] were above 46 µM, above 46 µM and 0.631 µM (active), respectively. Further, the Potency result in assay [3] and in assay [4] was “inactive” throughout.

Take `CC(C)Oc1cccc(-n2c(CCc3c[nH]c4ccc(Br)cc34)nc3ccccc3c2=O)c1`: the Potency was above 46 µM in assay [1] and 3.98 µM (active) in assay [6]. For the same compound, the Potency result in assay [3] and in assay [4] was “inactive” each time.

Turning to `CCCCCS(=O)(=O)CCCCCCCCCCn1c(-c2ccc(O)cc2)c(C)c2cc(O)ccc21`, in assay [6], the Potency was 0.631 µM (active). Further, in assay [4], the Potency result was “inactive”.

In the case of `Cc1cccc(CCN2CCC(C(=O)c3ccc(NS(C)(=O)=O)cc3)CC2)n1`, the Potency entry in assay [3] and in assay [4] was “inactive” throughout.
